Assay outcomes from PubChem BioAssay.
In the library only some 3.2% were active in any assay of this set; here they are far more common.
CendR NRP1 mod – alters CendR peptide binding to human NRP-1. FAM-RPARPAR peptide binding to NRP-1, fluorescence polarization. inhibition, % at 25 µM. actives 0.85% (n = 360,000). AID 602438;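 active means inhibition or corrected inhibition above about 18%, plus a signal ratio from 0.5 to 1.5, limit read from the data, passing the limit was not always enough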
Target sequence (O14786 whole entry, looked up): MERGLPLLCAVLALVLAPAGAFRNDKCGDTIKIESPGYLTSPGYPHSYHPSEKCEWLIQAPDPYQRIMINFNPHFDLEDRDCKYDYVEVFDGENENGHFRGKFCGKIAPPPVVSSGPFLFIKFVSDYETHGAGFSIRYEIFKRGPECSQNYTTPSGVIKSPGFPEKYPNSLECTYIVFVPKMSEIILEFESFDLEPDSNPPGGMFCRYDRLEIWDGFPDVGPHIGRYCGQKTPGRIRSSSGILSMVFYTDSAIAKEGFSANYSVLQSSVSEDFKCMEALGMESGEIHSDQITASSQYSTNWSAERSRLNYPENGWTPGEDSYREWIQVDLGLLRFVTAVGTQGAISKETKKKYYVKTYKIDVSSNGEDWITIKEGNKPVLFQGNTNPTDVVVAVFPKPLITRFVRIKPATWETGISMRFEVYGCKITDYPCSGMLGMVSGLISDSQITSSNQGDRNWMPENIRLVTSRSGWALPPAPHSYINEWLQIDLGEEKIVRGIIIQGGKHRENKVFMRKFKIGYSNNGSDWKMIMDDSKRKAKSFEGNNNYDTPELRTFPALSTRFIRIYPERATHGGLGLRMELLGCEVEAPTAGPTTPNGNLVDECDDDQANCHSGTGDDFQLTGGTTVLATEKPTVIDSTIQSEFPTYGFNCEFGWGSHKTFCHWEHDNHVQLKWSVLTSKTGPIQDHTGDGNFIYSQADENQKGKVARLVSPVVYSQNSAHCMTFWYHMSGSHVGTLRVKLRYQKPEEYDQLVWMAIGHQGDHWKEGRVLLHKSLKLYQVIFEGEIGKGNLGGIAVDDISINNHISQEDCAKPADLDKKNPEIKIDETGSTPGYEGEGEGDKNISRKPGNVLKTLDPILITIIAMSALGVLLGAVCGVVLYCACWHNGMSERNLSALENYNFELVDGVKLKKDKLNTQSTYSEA
MEKK3 PB1 HTS – modulators (inhibitors or enhancers) of MEK5 binding to human MEKK3 PB1 domain; AID 1529; bead-based flow cytometry, Alexa488-MEK5 binding to MEKK3; actives lie on both sides; 0 = blocked by unlabeled MEK5, 100 = vehicle; Q99759; actives 1.4% (n = 290,000); binding response (% of control), % at 10 µM;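 active means binding response more than 3 SD above or below the average of its plate-row segment, actives on both sides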;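 further: Alexa488 bead fluorescence after subtracting the streptavidin-only scavenger bead signal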
MEKK2 mut-MEK5 – signal of MEK5 binding to mutant human MEKK2 PB1 domain | actives 0.35% (n = 290,000) | bead flow cytometry, Alexa488-MEK5 binding to MEKK2 mutant | percent response, % at 10 µM; in the data active means percent response above about 24%, passing the limit was not always enough
SKN-1 inh – blocks SKN-1 activity in C. elegans | C. elegans VP596 Pgst-4::GFP/RFP ratio, acrylamide-induced, 24 h | inhibition, % at 21.8 µM | actives 0.49% (n = 360,000) | AID 624304;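 active means interference check ratio from 0.5 to 1.5 plus GFP to RFP signal ratio inhibition reaching or exceeding a fixed threshold, cut at about 30% in these data, passing the limit was not always enough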
MEKK2wt PB1 HTS – raises or lowers MEK5 binding to wildtype human MEKK2 PB1 domain; binding response (% of control), % at 10 µM; AID 1531; bead flow cytometry, Alexa488-MEK5 binding to MEKK2 WT; actives lie on both sides; Q9Y2U5; actives 1.1% (n = 290,000); in the data active means binding response below about 67% or above about 130%
MEKK2wt confirm – raises or lowers MEK5 binding to wildtype human MEKK2, retest; shares compounds with MEKK3 PB1 HTS; bead flow cytometry, Alexa488-MEK5 binding to MEKK2 WT; actives lie on both sides; binding response (% of control), % at 10 µM; actives 2.4% (n = 5,900); in the data active means binding response below about 16% or above about 210%; inactive means in between
MEKK2mut-MEK5 – signal of MEK5 binding to mutant human MEKK2, retest. actives 2% (n = 5,900). percent response, % at 10 µM. AID 1893. shares compounds with MEKK3 PB1 HTS. bead flow cytometry, Alexa488-MEK5 binding to MEKK2 mutant; in the data active means percent response mostly above about 71%, no sharp cut-off; inactive means mostly below about 38%;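 further: higher means compound restores mutant binding toward wildtype level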
MEKK3 confirm – MEKK3-MEK5 PB1 inhibition, single concentration confirmation; bead flow cytometry, Alexa488-MEK5 binding to MEKK3; stronger effect = lower value; binding response (% of control), % at 10 µM; shares compounds with MEKK3 PB1 HTS; actives 1.8% (n = 5,900);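 active means binding response below 72% of control, or above a set upper limit, though filed actives all read lower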
Numbers stand for hits; – = inactive; · = not tested or not shown; [ ] = another dose, or the depositor's remark.

SMILES | CendR NRP1 mod | MEKK3 PB1 HTS | MEKK2 mut-MEK5 | SKN-1 inh | MEKK2wt PB1 HTS | MEKK2wt confirm | MEKK2mut-MEK5 | MEKK3 confirm
C#Cc1ccc(NC(=O)C2(C)CCN2C(=O)c2cc(C)n(C)n2)cc1 (stereo not drawn) | – | · | · | – | · | · | · | ·
O=C(C[n+]1ccc(-c2cc(C(=O)Nc3cccc(C(F)(F)F)c3)c3ccccc3n2)cc1)c1cccc([N+](=O)[O-])c1 | – | – | – | – | 158 | – | 99 | –
O=C(CN1CCN(C(=O)c2cc(C3CC3)nn2-c2ccccc2)CC1)Nc1ccc(F)cc1 | – | · | · | – | · | · | · | ·
COc1cccc(CNC(=O)CCCCCn2c(=S)[nH]c3ccc(N4CCOCC4)cc3c2=O)c1 | · | 130 | – | · | – | – | – | –
Cc1ccc(C(=O)NCCN2C3=NC[C@H](Cc4ccc(O)cc4)N3C[C@H]2Cc2ccc(O)cc2)cc1Br | – | – | – | – | 143 | – | – | –
Cc1ccc(N=Cc2sc(O)c3ccccc23)c(C)c1 | – | – | – | – | 135 | – | – | –
COc1ccc(Cn2cc3c(-c4ccc(F)cc4)nnc-3c3cc(OC)c(OC)cc32)cc1 | – | – | 57.0 | – | 188.0 | 208.0 | 81.0 | –
O=C(Nc1cccc(Cl)c1)Nc1cc(S(=O)(=O)N2CCCCC2)ccc1Cl | – | – | 78 | – | – | – | – | –
CC(C)n1c2ccccc2c2cc([N+](=O)[O-])ccc21 | – | – | – | – | – | · | · | ·
O=C1c2nccnc2C(=O)N1c1ccc(F)cc1 | – | 130 | – | – | – | – | – | –
CCOC(=O)c1c(C)[nH]c(C(=O)COC(=O)c2oc3ccccc3c2C)c1C | – | – | – | – | – | · | · | ·
Cc1nc2ccccn2c1C(=O)N=Nc1c(O)[nH]c2ccccc12 | – | 139 | – | – | – | – | – | –
CCOC(=O)c1cc(-c2ccccc2)nn1CCC#N | – | – | – | – | – | · | · | ·
Cc1ccc(CNC(=O)COC(=O)c2c(C)noc2C)cc1 | – | – | – | – | – | · | · | ·
CCCCOC(=O)c1ccc(NC(=O)c2ccccc2OC)cc1 | – | 136 | – | – | – | – | – | –
CS(=O)(=O)N1CCN(c2ccccc2NC(=O)Cc2ccc(Cl)cc2)CC1 | 28 | 2.0[inhibitor] | – | – | 2.0[inhibitor] | – | – | –
CC[C@@H]1[C@H]2CCCC(=O)N3CC[C@@H](C[C@@H]1OC(=O)Nc1ccccc1)[C@@H]23 | – | – | – | – | – | · | · | ·
CCCCCc1ccc(OCCCC[n+]2ccccc2)c(CCCCC)c1 | – | – | – | – | 164 | – | – | –
O=C(NCc1csc(-c2ccccc2)n1)c1cc(F)cc2c1OCOC2 | – | – | – | – | – | · | · | ·
Cc1ccc(S(=O)(=O)c2nc(N3CCOCC3)sc2Cl)cc1 | – | 124 | – | – | – | – | – | –
Cn1nc(C(F)(F)F)c(-c2ccc(Br)cc2)c1NC(=O)Nc1ccc(F)cc1F | – | 133 | – | – | 138 | – | – | –
CCCCN=Cc1c(C)[nH]n(-c2ccccc2)c1=S | – | – | – | – | – | · | · | ·
CCOC(=O)C1CCCN(C(=O)c2cc(C#N)cs2)CC1 (stereo not drawn) | – | · | · | – | · | · | · | ·
CNc1ncnc2c1ncn2[C@H]1CN(Cc2cccs2)C[C@@H](CO)O1 | – | · | · | – | · | · | · | ·
c1ccc2c(NCCc3c[nH]c4ccccc34)c3ccccc3nc2c1 | – | – | 48 | – | 220 | – | – | –
SMILES | CendR NRP1 mod | MEKK3 PB1 HTS | MEKK2 mut-MEK5 | SKN-1 inh | MEKK2wt PB1 HTS | MEKK2wt confirm | MEKK2mut-MEK5 | MEKK3 confirm
COc1cc(CN2CCC(CO)(Cc3cccc(C(F)(F)F)c3)CC2)ccc1F | – | 42.0[inhibitor] | – | – | – | – | – | –
CCOC(=O)C1CCN(C(=O)c2cc(S(=O)(=O)N3CCOCC3)c(Cl)cc2Cl)CC1 | – | 82.0[inhibitor] | – | – | – | – | – | –
COc1ccccc1CNCCS(=O)(=O)NCc1ccccc1 | – | · | · | – | · | · | · | ·
NS(=O)(=O)c1ccc(NS(=O)(=O)c2ccc(NC(=S)Nc3ccccc3)cc2)cc1 | – | 4.0[inhibitor] | – | – | – | – | – | –
COc1ccc(OC)c(NC(=O)c2nc3ccccc3s2)c1 | – | 3.0[inhibitor] | – | – | 3.0[inhibitor] | – | – | –
O=C(O)c1ccc(CSc2nnc(SCc3ccccc3)s2)cc1 | – | – | – | – | – | · | · | ·
COc1ccccc1OCC(=O)N1CCN(S(=O)(=O)c2ccc(Cl)cc2)CC1 | – | · | · | – | · | · | · | ·
CCC(C)NS(=O)(=O)c1ccc(S(=O)(=O)N(CC(=O)Nc2ccccc2)Cc2ccco2)cc1 (stereo not drawn) | – | – | – | – | – | · | · | ·
COc1ccc(/C=C/CN2CCCC(C(=O)c3ccc(OC)c(F)c3)C2)cc1 (stereo not drawn) | – | – | – | – | 140 | – | – | –
Cc1ccc(OCC(=O)N/N=C/c2cn(Cc3ccccc3)c3ccccc23)cc1 | – | 143.0 | – | – | – | – | – | –
CCOc1cc(N2CCOCC2)c(OCC)cc1NC(=O)CN1CCCC1 | – | 132 | – | – | – | – | – | –
C=CCN(C(=O)CSc1nc2c(sc3ccccc32)c(=O)n1CCN(CC)CC)c1ccccc1 | 25 | – | 65 | – | 192 | – | – | –
CCc1ccc(NC(=O)CCCN2C(=O)C3CC=CCC3C2=O)cc1 (stereo not drawn) | – | – | – | – | – | · | · | ·
COc1cccc(CNCCc2c[nH]c3ccccc23)c1OCc1ccc(F)cc1 | – | – | 39 | – | 165 | – | – | –
COC(=O)C1=CN(c2ccc(F)cc2)C(N)=C(C#N)C1c1ccc(-c2ccccc2)cc1 (stereo not drawn) | – | · | · | – | · | · | · | ·
C/C(=N/NC(=O)c1ccoc1C)c1ccc(N2CCOCC2)cc1 | – | 131 | – | – | – | – | – | –
Fc1cccc(Cl)c1/C=C/c1cnc2ccccc2n1 | – | – | – | – | – | · | · | ·
COc1cc(NC(=O)c2cc(C)nc3ccccc23)cc(OC)c1 | – | 129 | – | – | – | – | – | –
CCn1c(SCC(=O)c2c(N)n(C3CC3)c(=O)[nH]c2=O)nc2cc(S(N)(=O)=O)ccc21 | – | · | · | – | · | · | · | ·
Cc1ccccc1C(=O)Nc1c(C(=O)N2CCCC2)cnn1-c1ccccc1 | – | – | – | – | – | · | · | ·
NS(=O)(=O)c1ccc(CCNCc2cc(Cl)ccc2OCc2ccccc2)cc1 | – | – | – | – | 144 | – | – | –
COc1cc(C)c(CN2CCN(C(C)C(=O)NC(C)c3ccccc3)CC2)cc1OC (stereo not drawn) | – | – | – | – | – | · | · | ·
O=C(COc1ccc(Br)cc1)Nc1cc(S(=O)(=O)N2CCCCC2)ccc1N1CCCCC1 | – | 139 | – | – | – | – | – | –
COc1ccccc1CNC(=O)c1ccc(N2CCOCC2)c([N+](=O)[O-])c1 | – | 44[inhibitor] | – | – | – | – | – | –
